Dicer processing – inhibitors of human Dicer processing of pre-microRNA; z-score at 25 µM; AID 1347074; Q9UPY3; hit rate 6% among 47,000; cat-ELCCA pre-miR-21 Dicer processing, chemiluminescence; stronger effect = higher value; in the data active = z-score above about 3, passing the limit was not always enough;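 note: higher signal means more uncleaved substrate so more Dicer inhibition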
Hits are given with their value; - = inactive. Only a selection was taken, and hits are over-represented in it overall.

SMILES	Dicer processing
CCOc1ccc(S(=O)(=O)N2CCSC2c2ccc(OC)c(OC)c2)cc1 (stereo unspecified)	3.3
Clc1ccccc1C1CC(c2ccco2)n2ncnc2N1 (stereo unspecified)	-
Cc1c(-c2ccccc2)oc2ccccc2c1=O	-
COC(=O)C1=C2C(=O)NCCN2C(C(=O)Nc2ccc(Cl)cc2)CC1=O (stereo unspecified)	-
Cc1cc(OCOc2ccc(Cl)c(C)c2)ccc1Cl	-
Nc1nc(SCC(=O)NCCCO)nc2sc3c(c12)CCCC3	-
COc1ccc(C2CC(=O)C3=C(C2)Nc2ccccc2NC3c2cccc3ccccc23)cc1 (stereo unspecified)	-
S=C(Nc1ccc2c(c1)CCC2)N1CCSCC1	-
C=CCn1c(NCc2ccc(N(CC)CC)cc2)nc2ccccc21	-
Cc1ccc(S(=O)(=O)Nc2ccc(O)c3cccnc23)cc1	3.3
CC(=O)c1c(-c2cccs2)nn(-c2ccc([N+](=O)[O-])cc2)c1C	-
O=C(O)c1cccc2c1NC(c1ccccc1)C1C3CCC(C3)C21 (stereo unspecified)	-
O=C(NC(=O)C1CCCCC1)c1ccccc1O	-
O=c1c2c(n3cnnc3n1CCc1ccccc1)-c1ccccc1CC21CCCCC1	-
O=c1cc(-c2cc(Br)cc3c2OCOC3)oc2ccccc12	3.5
Cn1cc(Br)c(/C=N/Nc2ccccn2)n1	-
Cc1ccc(S(=O)(=O)Nc2cc(C)c(O)c(Cl)c2)cc1	-
CCOC(=O)c1cc2nc(Nc3ccc(OC)cc3)sc2s1	3.28
COc1ccc(C2CC(=O)C3=C(C2)Nc2ccccc2NC3c2ccc(Cl)cc2)cc1 (stereo unspecified)	-
CC1=C(C(=O)OCCc2ccccc2)C(c2cccnc2)C2=C(CCCC2=O)N1 (stereo unspecified)	-
CCCCc1c(O)nc2sc3ccccc3n2c1=O	-
COc1ccc(N2C(=O)CC(Sc3nc(C)c4ccccc4n3)C2=O)cc1 (stereo unspecified)	-
c1cc(-c2nc3ccccc3o2)nc(-c2nc3ccccc3o2)c1	-
Cc1[nH]n(-c2ccccc2)c(=O)c1N=Nc1ccc(N2CCCCC2)cc1	3.64
COc1ccc(C2SCCN2S(=O)(=O)c2ccc(C)cc2)cc1Br (stereo unspecified)	-
SMILES	Dicer processing
O=C1NC(c2ccc([N+](=O)[O-])o2)Nc2sc3c(c21)CCCC3 (stereo unspecified)	-
CC(C)CSc1ncnc2c1sc1nc3c(cc12)COC(C)(C)C3	-
CCOC(=O)c1c(-n2c(C)ccc2C)sc2c1CCCC2	-
Clc1ccc(C2=Nn3c(nnc3-c3cccnc3)SC2)cc1	-
Cc1ccc(S(=O)(=O)Nc2ccc(-c3cn4cccc(C)c4n3)cc2)c(C)c1	6.1
COc1cc2c(cc1OC)C1(C)N(CC2)C(C(=O)c2ccccc2)=NN1c1ccccc1 (stereo unspecified)	-
Cc1c(OCc2ccc(Cl)c(Cl)c2)ccc(C(=O)/C=C/N(C)C)c1O	-
Cc1ccccc1NC(=S)N1CCCCC1C (stereo unspecified)	3.4
CCOC(=O)/C(=N\Nc1cccc(C)c1)c1csc(N)n1	4
CCOC(=O)c1cc(C)nn1C(=O)c1ccc(C)cc1	-
O=C(Nc1ccc(O)cc1)c1cc2nc3c(c(C(F)(F)F)n2n1)CCc1ccccc1-3	3.2
O=S(=O)(NCc1ccccc1)c1cccc(S(=O)(=O)c2ccc(Cl)cc2)c1	-
O=C(Oc1cccc2cccnc12)c1cccs1	-
COc1ccc(C2Nc3c(C)cccc3-c3cc(C)nn32)cc1OC (stereo unspecified)	-
CCNC(=O)N(c1ccccc1)c1ccccc1	-
O=C1NC(c2ccccc2)=N/C1=C/c1ccccc1	-
CC1C(c2ccccc2)OCCN1CN1C(=O)c2ccccc2C1=O (stereo unspecified)	3.71
CCOC(=O)c1c(C)n(C)c2cc(CN(C)C)c(O)c(S(=O)(=O)c3ccccc3)c12	3.8
O=C1CCC(=O)N1CNc1ccc(Cl)cc1	4
COC(=O)c1cc(NS(=O)(=O)c2ccc(Br)cc2)cc(C(=O)OC)c1	3.9
CSc1nnc2c(n1)OC(c1ccc(C)o1)N(C(C)=O)c1ccccc1-2 (stereo unspecified)	-
O=c1ccc2c(-c3ccccc3)c3ccc(O)cc3oc-2c1	3.1
CC1CCN(CC(O)Cn2ccc3ccccc32)CC1 (stereo unspecified)	-
CC(C)(C)NC(=S)N(N)CCC#N	-
Cc1cc(/C=N\NC(=O)CCc2ccc(O)cc2)c2c(C)ccc(C(C)C)cc1-2	-
SMILES	Dicer processing
C=CCN1C(=O)C2(/C(=C(/O)c3ccc(C)cc3)C(=O)C(=O)N2CCCOC)c2ccccc21 (stereo unspecified)	-
O=[N+]([O-])c1cc(Cl)ccc1S(=O)(=O)c1ccc(Cl)cc1	-
CCOC(=O)C1=C(C)NC2=C(C(=O)CCC2)C1c1cc2c(cc1Cl)OCO2 (stereo unspecified)	-
CN=C(C)/C(C(=O)OC)=C(/O)c1c([N+](=O)[O-])c(C)nn1C	-
Cc1ccc(CC2CC(=O)N(Cc3ccco3)C2=O)cc1 (stereo unspecified)	3.58
Cc1cc(C(=O)CSc2nnc3ccccn23)c(C)n1-c1ccc(F)cc1	-
Cc1ccc(-c2nnc(-c3ccccc3)o2)cc1	-
CSC(SC)=C(C#N)C(=O)c1ccc(Cl)cc1	-
Cc1ccc(NNC(=O)CCc2ccccc2)cc1C	3.5
c1ccc(C2Nc3cccc4cccc(c34)N2)cc1	6.2
CC(C)S[C@@H]1O[C@H](CO)[C@@H](O)[C@H](O)[C@H]1O	-
CC(=O)OCC12CC=C(C)C(C1)C(c1ccccc1OC(C)=O)OC2 (stereo unspecified)	-
CCOC(=O)C1CCN(C(=O)Nc2ccc(F)cc2F)CC1	-
Cc1cccn2cc(-c3ccccc3Cl)nc12	-
CC(C)(C)c1ccc(NC(=O)Oc2ccccc2N2CCCCC2)cc1	-
COc1cccc2c1c(NC(=O)c1cnn(-c3ccc(F)cc3)c1C)nn2C	-
CC(=O)N1N=C(c2ccc(Cl)cc2)OC1c1ccc(Br)cc1 (stereo unspecified)	-
CSC(=NCCSCc1c(Cl)cccc1Cl)NC#N	-
COC(=O)c1c(C)sc2c(C(F)(F)F)cc(OC)nc12	-
COC(=O)C1=C(C)NC2=C(C(=O)CCC2)C1c1sc2ccccc2c1C (stereo unspecified)	-
C=CCSc1n[nH]c(=O)n1-c1ccc(OCc2ccccc2)cc1	-
O=C(CC1SCCNC1=O)Nc1ccc2c(c1)OCO2 (stereo unspecified)	-
COc1ccc(OC)c(C2Nc3cc(C)c(C)cc3NC3=C2C(=O)CC(C)(C)C3)c1 (stereo unspecified)	-
OCc1nc2ccccc2n1CC(O)COc1ccc(Cl)cc1 (stereo unspecified)	-
Cc1ccc(S(=O)(=O)Oc2c(-c3ccccc3)c(=O)n(C)c3ccccc23)cc1	-
SMILES	Dicer processing
C/C(=N\NC(=O)N/N=C(\C)c1ccc([N+](=O)[O-])cc1)c1ccc([N+](=O)[O-])cc1	-
O=C(Nc1ccc(Cl)cc1Cl)c1cnc(Sc2ccccc2)cc1C(F)(F)F	-
c1ccc2oc(-c3ccc(-c4nc5ccccc5o4)cc3)nc2c1	-
N#CC1=C(SCc2ccccc2)SC(c2ccc(O)c(O)c2)NC1=O (stereo unspecified)	-
O=C1c2oc3ccc(F)cc3c(=O)c2C(c2ccc(O)cc2)N1Cc1ccc(F)cc1 (stereo unspecified)	-
Cc1cc(Oc2ccc(=O)n(C)n2)nc(SCC(N)=O)n1	-
Cc1nc(C)c(-c2ccn(S(=O)(=O)c3ccc(Cl)cc3)n2)o1	-
Cc1cccn2cc(-c3cccc(S(=O)(=O)N4CCCC4)c3)nc12	-
CS(=O)(=O)n1cc(C(=O)C(F)F)c2ccccc21	-
CC(C)(O)C#Cc1ccc(C(=O)N2CCN(Cc3ccc4c(c3)OCO4)CC2)cc1	-
